TDP1 cell CPT: growth inhibition of DT40 Tdp1-/-;hTDP1 cells with camptothecin (screen for TDP1 inhibitors). hit rate 12% among 420,000. chicken DT40 Tdp1-/-;hTDP1 cells + 20 nM CPT, ATP luminescence, 48 h. Potency, µM (titrated, usually from 46.2 µM), without a hit: top-dose activity change, negative = growth inhibition, most hits filed as inhibitors. AID 686979; further: nearly all actives have a fitted effect of over 55% in size
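Chicken DT40 Tdp1-/- cells complemented with human TDP1, 400 cells/well, exposed to compounds plus 20 nM camptothecin for at least 48 h at 37 C; viability read as ATP content by CellTiter-Glo luminescence.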
ALOX12 inh: ALOX12 (human) lipoxygenase inhibition; P18054; purified 12hLO, xylenol orange hydroperoxide absorbance; Potency, µM (doses to about 108 µM), inactives show at the top dose activity change, negative = inhibition, hits mostly inhibitors; hit rate 1.1% among 580,000; AID 1671190
Target sequence (P18054 whole entry, looked up): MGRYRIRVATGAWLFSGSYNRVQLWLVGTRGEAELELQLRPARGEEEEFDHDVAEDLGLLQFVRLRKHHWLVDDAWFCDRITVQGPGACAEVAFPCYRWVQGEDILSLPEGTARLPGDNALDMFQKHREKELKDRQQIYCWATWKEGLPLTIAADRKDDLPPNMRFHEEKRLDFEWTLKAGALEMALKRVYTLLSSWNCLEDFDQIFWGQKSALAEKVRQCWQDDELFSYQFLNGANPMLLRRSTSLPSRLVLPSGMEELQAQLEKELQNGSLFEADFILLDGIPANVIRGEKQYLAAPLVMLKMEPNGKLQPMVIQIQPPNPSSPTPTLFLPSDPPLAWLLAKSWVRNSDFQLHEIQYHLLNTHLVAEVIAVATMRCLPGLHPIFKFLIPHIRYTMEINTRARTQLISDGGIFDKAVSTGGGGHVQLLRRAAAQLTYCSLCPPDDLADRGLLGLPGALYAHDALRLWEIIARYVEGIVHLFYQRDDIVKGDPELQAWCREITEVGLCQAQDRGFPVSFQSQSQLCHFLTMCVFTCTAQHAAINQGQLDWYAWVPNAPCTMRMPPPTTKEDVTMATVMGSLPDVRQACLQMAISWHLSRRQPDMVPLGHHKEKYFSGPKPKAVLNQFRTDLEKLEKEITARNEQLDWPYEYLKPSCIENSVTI
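Purified human 12hLO (150 nM final) in 25 mM Hepes, 0.01% Triton X-100, pH 7.0 was preincubated 15 min at room temperature with compound. Then 40 uM arachidonic acid was added, 30 min. Hydroperoxide was read by Fe-XO absorbance ratio 573/405 nm.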
ELG1 repair inh: ELG1-dependent DNA repair inhibition; HEK293T ELG1-luciferase reporter, luminescence, 16 h; DNA damage induced by 5-fluorouridine; hit rate 2.3% among 330,000; Potency, µM (series often up to 46.1 µM), for inactives: at the highest dose activity change, negative = inhibition, usual class: inhibitors; further: nearly all actives have a fitted effect of over 55% in size
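DMSO vehicle served as the neutral condition. Each well held 2,000 cells given 5-fluorouridine plus compound; after 16 hr at 37 °C/5% CO2, ONE-Glo was added and luciferase measured 30 min later.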
VP16 counter: Gal4-VP16 reporter inhibition counter-screen. Potency, µM (series often up to 53.6 µM), inactives show at the top dose activity, negative = inhibition, hits mostly inhibitors. Drosophila S2 Gal4-VP16 UAS-luciferase, luminescence, 20 h. hit rate 3.5% among 310,000;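 further: Gal4-VP16 expression switched on by copper sulfate through the metallothionein promoter; nearly all actives have a fitted effect of over 50% in size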
RORgamma inh: blocks mouse ROR gamma transcriptional activity. P51450. Drosophila S2 Gal4-RORgamma UAS-luciferase reporter, 20 h. Potency, µM (top dose mostly 53.6 µM), for the others: at the highest dose activity change, negative = inhibition, hits mostly inhibitors. hit rate 5.4% among 310,000. AID 2551; further: nearly all actives have a fitted effect of over 60% in size
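A Gal4/UAS one-hybrid system in insect cells: metallothionein-promoter Gal4–ROR gamma fusion plus Photinus luciferase reporter. Copper sulfate 700 uM final, 20 hr ambient incubation, luminescent detection after 10 min with reagent.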
DT40 TDP1 no CPT: qHTS for Inhibitors of human tyrosyl-DNA phosphodiesterase 1 (TDP1): qHTS in cells in absence of CPT. hit rate 15% among 420,000. Potency, µM (highest dose often 46.2 µM), without a hit: at the top dose activity change, negative = growth inhibition, hits mostly inhibitors. DT40 Tdp1-/- hTDP1 cells, no CPT, ATP luminescence, 48 h; further: nearly all actives have a fitted effect of over 55% in size
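Growth of hTDP1-complemented DT40 Tdp1-knockout cells is measured by ATP luminescence after at least 48 hr compound exposure at 37 °C, with DMSO substituting for the 20 nM CPT used in the parallel screen.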
Active calls of the source: *; ? = inconclusive; · = no result given; [ ] = dose if it differs, or a comment. Only some compounds are listed: those with a hit (about 15% of all), similar ones and a draw of the others. The call rests on the fitted dose curve; in most records, active means well fitted curve in the direction sought with a large enough effect; inconclusive means small, poorly fitted or top-dose-only effect, or another doubt; inactive means no such curve, though single readings can be large; an effect the other way counts as inactive or inconclusive. On the % scale 0 is the no-effect control and ±100 the full control effect; potency means the concentration at half of the fitted maximal effect.

SMILES	TDP1 cell CPT	ALOX12 inh	ELG1 repair inh	VP16 counter	RORgamma inh	DT40 TDP1 no CPT
Cc1ccc(C)c(C(=O)CSc2nc3ccccc3c(=O)[nH]2)c1	1.9%	-3.7%	10.3%	1.4%	-12.0%	?
O=C(CSc1nnc2[nH]c(=O)c(Cc3ccccc3)nn12)Nc1cccc(Cl)c1	·	25.1µM*	·	·	·	·
Cc1ccsc1CN1CCc2nc(N3CCN(c4ccccc4F)CC3)ncc2C1	?	3.9%	·	·	·	?
Cc1ccc(S(=O)(=O)/N=C2\C=C(Nc3cccc(C(=O)O)c3)C(=O)c3ccccc32)cc1	?	-17.1%	23.1µM*	?	15.8µM*	?
CNS(=O)(=O)c1ccc2ccccc2c1	-4.7%	-33.2%	?	-6.4%	-0.3%	5.0%
S=C1NC[C@H](CC2CCCCC2)N1CCCCC1CCCCC1	16.4µM*	-125.2%	-15.6%	3.16µM*	1.12µM*	?
COc1ccccc1C(=O)Oc1ccc(Cl)cc1	·	14.9%	·	·	·	·
O=C1CC(SCc2nc3ccccc3[nH]2)C(=O)N1c1cccc(Cl)c1 (configuration not stated)	?	0.0%	2.8%	12.6µM*	10µM*	13µM*
OCCCN=c1cc(-c2ccccc2)oc2ccc(Cl)cc12	?	?	?	-7.4%	-21.7%	18.4µM*
CCn1c(C2CCN(C(=O)[C@@H](N)Cc3cnc[nH]3)CC2)nn(C)c1=O	·	63.6%	·	·	·	·
O=C(ONC1=NCCCCC1)c1ccc(Cl)cc1	20.6µM*	10.6%	4.7%	?	?	14.6µM*
COc1ccc(OC)c(S(=O)(=O)Nc2cccc3c(O)cccc23)c1	20.6µM*	?	·	·	·	?
N#CCCN1CCN(C(C(=O)O)c2cn(CC(=O)O)c3cc(F)ccc23)CC1 (configuration not stated)	·	1.4%	·	·	·	·
CCN(CC)S(=O)(=O)c1ccc(NC(=O)CSc2nnc3c(n2)[nH]c2ccccc23)cc1	7.08µM*	·	·	·	·	6.31µM*
CC(C)N1CCN(c2ccc(OC[C@@H]3CO[C@@](Cn4cncn4)(c4ccc(Cl)cc4Cl)O3)cc2)CC1	·	·	·	1.8%[17 µM]	12.3%[2.98 µM]	·
NS(=O)(=O)c1ccc(CCNC(=O)c2ccc(Cl)s2)cc1	-4.7%	?	-2.0%	-1.0%	3.4%	-10.3%
Nc1nccnc1C(=O)NCc1cc(Br)ccc1F	·	-35.8%	·	·	·	·
O=S(=O)(Nc1ccc2c(c1)OCCO2)c1cccc2cccnc12	-20.0%	-11.0%	13.2%	-3.8%	-18.6%	?
Cc1ccc(OCc2nc(C3CCN(C(=O)Cn4nc(C)cc4C)CC3)no2)cc1	·	15.9%	·	·	·	·
Cc1ccccc1Cn1c(CN2CCCC(C)C2)nc2c1c(=O)n(C)c(=O)n2C (configuration not stated)	8.2µM*	9.8%	·	·	·	5.8µM*
CCc1ccc(NC(=O)c2ccc(OCc3ccccc3)cc2)cc1	·	-1.9%	·	·	·	·
O=C(CCN1C(=O)/C(=C\c2cccs2)SC1=S)Nc1ccc(C(=O)O)cc1	-5.4%	?	1.5%	-10.6%	-3.9%	13.9%
Cc1cccc(NC(=O)c2ccc(NC(=O)c3ccccc3Br)cc2)c1	?	23.3%	?	-0.8%	-9.7%	?
COc1ccc(/C(N)=N/OC(=O)c2ccco2)cc1	?	-34.4%	?	10µM*	7.94µM*	?
Cc1ccc(CN2CCN(Cc3cc(=O)c4ccccc4[nH]3)CC2CCO)o1 (configuration not stated)	0.5%	0.9%	10.5%	8.5%	-5.9%	17.1%
SMILES	TDP1 cell CPT	ALOX12 inh	ELG1 repair inh	VP16 counter	RORgamma inh	DT40 TDP1 no CPT
Cc1cc(C)c(C(=O)CSc2nnnn2C)cc1C	·	2.1%	·	·	·	·
O=C(Nc1nc(-c2ccccc2)cs1)c1ccccc1F	-12.4%	13.9%	?	·	·	-11.7%
COc1ccccc1N/C(=N/S(=O)(=O)c1ccc(C)cc1)c1ccc(Cl)cc1	16.4µM*	-14.2%	2.0%	-12.6%	?	?
CCOC(=O)c1cc(C#N)c(=S)[nH]c1C	-4.8%	?	-5.1%	-14.3%	12.6µM*	-28.7%
COc1ccccc1-c1csc(C(C)(NC(C)=O)c2ccccc2)n1 (configuration not stated)	16.4µM*	-0.2%	·	·	·	?
CC1=CN2C(=N)/C(=C/c3ccco3)C(=O)N=C2S1	-11.2%	0.4%	?	15.8µM*	?	-15.8%
S=c1nc2c(n[nH]1)c1ccccc1n2CCc1ccccc1	?	?	1.0%	1.41µM*	2.24µM*	?
COc1ccc(Cl)cc1NC(=S)Nc1ccccc1C	?	?	22.1%	?	11.2µM*	23.1µM*
COC(=O)NCc1ccc(Cl)c(Cl)c1	?	0.0%	3.1%	-13.0%	-5.5%	-16.3%
O=C(/C=C/c1ccc(F)cc1)Nc1cccc(S(=O)(=O)N2CCOCC2)c1	?	-1.0%	?	·	·	?
CC(SC#N)C(=O)C12CC3CC(CC(C3)C1)C2 (configuration not stated)	7.31µM*	-1.1%	?	-27.3%	2.4%	4.61µM*
Cc1ccc(Cn2c(Sc3ccc(C)cc3)nc3c2c(=O)[nH]c(=O)n3C)cc1	·	-4.7%	·	·	·	·
Cc1cccc(C)c1-n1nnnc1C(C)(C)N1CCN(N=O)CC1	21.2%	?	2.6%	-16.6%	-8.5%	-11.0%
CC(C)C[C@H]1CNC(=S)N1C[C@H]1CCCN1C[C@H](Cc1ccc(O)cc1)N1C[C@H](Cc2ccccc2)N(CC2CCCCC2)C1=S	?	0.0%	·	·	·	18.4µM*
CCN1C(=O)C(Cc2nc3ccccc3c(=O)n2C)c2ccccc21 (configuration not stated)	?	0.0%	1.7%	3.8%	-9.6%	14.6µM*
O=c1cc(-c2ccccc2O)oc2ccc3ccccc3c12	?	·	·	7.08µM*	6.31µM*	?
CC(OC(=O)c1csc(NCc2ccccc2)n1)C(=O)N1CCNC1=O (configuration not stated)	·	-2.5%	·	·	·	·
COc1ccc(Br)cc1C1NC(c2ccc3c(c2)OCO3)=CC(c2ccccc2O)N1 (configuration not stated)	?	·	·	·	·	10µM*

Screening data from PubChem.
